We go through 50 compounds from PubChem BioAssay (NCATS).

Inconclusive results are not listed. Values without a mark were called inactive. The source made the active and inactive calls. Calls come from the whole dose curve; as a rule, active = well fitted curve in the direction sought with a large enough effect; inconclusive = small, poorly fitted or top-dose-only effect, or another doubt; inactive = no such curve, though single readings can be large; an effect the other way counts as inactive or inconclusive.

The target of assay [1] is Rap guanine nucleotide exchange factor 3 (Homo sapiens) (UniProt O95398). As to the kind of experiment: Confirmatory qHTS for agonist of cAMP-regulated guanine nucleotide exchange factor 3 (EPAC1) (AID 1645881).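 Note: EPAC1 catalysed release of BODIPY-GDP from Rap1B seen as fluorescence loss; 100% = effect of cAMP agonist control; nearly all actives have a fitted effect of over 75% in size.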 A general note: Quantitative high-throughput screening tests each substance at several concentrations.
Sequence of Rap guanine nucleotide exchange factor 3 (Homo sapiens) (O95398 whole entry, looked up): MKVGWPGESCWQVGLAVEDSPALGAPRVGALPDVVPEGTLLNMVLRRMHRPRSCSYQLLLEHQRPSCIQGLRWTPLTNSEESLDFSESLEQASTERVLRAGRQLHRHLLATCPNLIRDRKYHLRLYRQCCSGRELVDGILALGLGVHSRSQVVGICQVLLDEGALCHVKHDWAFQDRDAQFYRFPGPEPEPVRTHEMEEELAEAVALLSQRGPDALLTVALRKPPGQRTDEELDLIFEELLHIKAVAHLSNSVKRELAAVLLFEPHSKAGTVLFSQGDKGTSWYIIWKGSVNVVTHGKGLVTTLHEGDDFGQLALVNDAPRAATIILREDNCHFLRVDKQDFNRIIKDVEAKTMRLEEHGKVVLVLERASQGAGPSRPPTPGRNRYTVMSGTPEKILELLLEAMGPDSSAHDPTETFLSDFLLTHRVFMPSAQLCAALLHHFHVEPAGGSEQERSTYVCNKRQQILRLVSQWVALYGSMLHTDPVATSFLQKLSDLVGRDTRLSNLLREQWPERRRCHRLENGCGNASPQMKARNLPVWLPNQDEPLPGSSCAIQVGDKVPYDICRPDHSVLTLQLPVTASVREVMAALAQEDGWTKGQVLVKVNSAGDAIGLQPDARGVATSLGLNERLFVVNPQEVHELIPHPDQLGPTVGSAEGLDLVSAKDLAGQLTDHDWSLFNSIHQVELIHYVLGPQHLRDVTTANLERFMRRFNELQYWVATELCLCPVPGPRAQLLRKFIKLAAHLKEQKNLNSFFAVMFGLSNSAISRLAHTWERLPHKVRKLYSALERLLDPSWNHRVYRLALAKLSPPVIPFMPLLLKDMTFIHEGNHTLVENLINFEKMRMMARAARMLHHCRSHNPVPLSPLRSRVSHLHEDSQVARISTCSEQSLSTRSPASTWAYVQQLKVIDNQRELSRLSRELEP
The target of assay [2] is Rap guanine nucleotide exchange factor 4 (Homo sapiens) (UniProt Q8WZA2). Briefly: Confirmatory qHTS for agonist of cAMP-regulated guanine nucleotide exchange factor 4 (EPAC2) (AID 1645884).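 Note: nucleotide exchange releases bodipy-GDP from Rap1 and this lowers its fluorescence; % is set by controls: 0 for no effect and ±100 for the full control effect; nearly all actives have a fitted effect of over 65% in size.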
Sequence of Rap guanine nucleotide exchange factor 4 (Homo sapiens) (Q8WZA2 whole entry, looked up): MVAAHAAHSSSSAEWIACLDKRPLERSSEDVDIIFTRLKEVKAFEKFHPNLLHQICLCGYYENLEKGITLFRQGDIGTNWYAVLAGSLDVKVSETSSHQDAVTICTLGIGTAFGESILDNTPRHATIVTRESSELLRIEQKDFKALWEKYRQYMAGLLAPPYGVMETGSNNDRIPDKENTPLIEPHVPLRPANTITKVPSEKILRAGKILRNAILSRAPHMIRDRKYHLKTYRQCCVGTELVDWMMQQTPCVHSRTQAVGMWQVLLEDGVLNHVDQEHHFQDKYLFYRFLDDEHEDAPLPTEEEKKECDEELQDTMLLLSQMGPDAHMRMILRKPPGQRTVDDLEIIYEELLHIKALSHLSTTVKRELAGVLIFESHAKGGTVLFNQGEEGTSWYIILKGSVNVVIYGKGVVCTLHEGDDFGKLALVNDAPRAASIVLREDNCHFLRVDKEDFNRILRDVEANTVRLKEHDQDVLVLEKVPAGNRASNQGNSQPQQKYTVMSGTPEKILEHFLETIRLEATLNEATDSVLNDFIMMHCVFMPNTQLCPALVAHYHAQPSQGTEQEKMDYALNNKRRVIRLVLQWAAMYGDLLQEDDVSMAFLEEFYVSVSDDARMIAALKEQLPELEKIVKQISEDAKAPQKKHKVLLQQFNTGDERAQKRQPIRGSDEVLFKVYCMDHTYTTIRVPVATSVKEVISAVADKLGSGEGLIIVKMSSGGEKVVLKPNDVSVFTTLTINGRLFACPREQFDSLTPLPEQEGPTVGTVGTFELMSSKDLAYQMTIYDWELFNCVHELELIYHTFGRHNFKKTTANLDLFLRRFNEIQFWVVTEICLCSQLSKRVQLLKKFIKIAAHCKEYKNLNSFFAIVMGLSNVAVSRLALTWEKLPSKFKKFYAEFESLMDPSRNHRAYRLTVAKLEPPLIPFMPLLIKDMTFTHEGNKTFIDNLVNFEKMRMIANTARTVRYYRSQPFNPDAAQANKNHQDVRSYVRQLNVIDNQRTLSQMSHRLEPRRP
Assay [3] shares this target. As to the kind of experiment: Confirmatory qHTS for antagonist of cAMP-regulated guanine nucleotide exchange factor 4 (EPAC2) (AID 1645885). For activity change, negative = inhibition: % is set by controls: 0 for no effect and ±100 for the full control effect. Note: nearly all actives have a fitted effect of over 25% in size. Note: potency is the fitted concentration of half-maximal effect.
In assay [4] the target is Rap guanine nucleotide exchange factor 3 (Homo sapiens) (UniProt O95398). Briefly: Counterscreen qHTS for antagonist of cAMP-regulated guanine nucleotide exchange factor 3 (EPAC1) (AID 1645888).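 Note: fluorescence loss as bound BODIPY-GDP is released from Rap1B; % of control where 0% means no effect.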 The method, boiled down: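 Rap1B–BODIPY-GDP (250 nM) with 50 uM GDP; compounds pin-transferred to 9.74 nM–152 uM final (activator) or from 7.32 nM upwards (inhibitor). Fluorescence Ex/Em 480/540 nm read at 5 and 30 min, then after adding cAMP or buffer, at room temperature.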

Consider `COc1ccc2c(c1)Cc1sc(NC(=O)c3ccccc3C)nc1-2`, for which the Potency entry in assay [1], in assay [2], in assay [3] and in assay [4] was “inactive” in each case.

On to `CC(c1ccccc1)n1cc2c(c1-c1ccccc1Br)c(=O)n(C)c(=O)n2C` (stereo not given), for which the Potency result in assay [1], in assay [2], in assay [3] and in assay [4] was “inactive” throughout.

Turning to `CC(NC(=O)/C(C#N)=C/c1ccc([N+](=O)[O-])o1)c1ccccc1` (stereo not given), the Potency result in assay [1] and in assay [3] was “inactive” throughout. For the same compound, in assay [2], the activation is 5.83% [at 17.1 µM, percent relative to cAMP agonist control]. In addition, in assay [4], the activity change, negative = inhibition was 20.7% [at 30.8 µM].

`CN(C)C(CNC(=O)c1cc(-c2ccco2)nc2ccccc12)c1ccccc1` (stereo not given): the Potency entry in assay [1] and in assay [3] was “inactive” throughout. Also, the activation in assay [2] was 5.95% [at 17.1 µM, percent relative to cAMP agonist control]. Besides, the activity change, negative = inhibition in assay [4] is -8.2% [at 30.8 µM].

Turning to `COCCN1C(=O)c2[nH]nc(-c3ccccc3O)c2C1c1ccc(Cl)c(Cl)c1` (stereo not given), the Potency result in assay [1], in assay [2], in assay [3] and in assay [4] was “inactive” each time.

Regarding `CCSc1nc2c([nH]c3ccccc32)c(=O)n1-c1cccc(OC)c1`, the Potency entry in assay [1], in assay [2], in assay [3] and in assay [4] was “inactive” each time.

As for `O=S(=O)(c1ccc2c(c1)C(O)c1ccccc1CC2)C(F)(F)F` (stereo not given), the Potency result in assay [1], in assay [2], in assay [3] and in assay [4] was “inactive” throughout.

Regarding `CCOC(=O)c1ccc(NC(=O)c2c(NCc3cccs3)sc3c2CCCCC3)cc1`, the Potency entry in assay [1], in assay [2] and in assay [4] was “inactive” in each case. Further, the outcome in assay [3] was “inactive [at 12.7 µM]”.

`O=C1N(Cc2ccccc2)c2ccccc2C1(O)c1c[nH]c2ccccc12` (stereo not given): the Potency result in assay [1], in assay [2], in assay [3] and in assay [4] was “inactive” each time.

On to `CN(C)c1ccc(C=C(C#N)C(=O)c2ccccc2)cc1Br`, for which the Potency entry in assay [1], in assay [2], in assay [3] and in assay [4] was “inactive” throughout.

For `Cc1ccc(C)c(Cn2c(CN(C)Cc3ccccc3)nc3c2c(=O)n(C)c(=O)n3C)c1`, the Potency result in assay [1], in assay [2], in assay [3] and in assay [4] was “inactive” each time.

For the compound `Cn1cnnc1SCC(=O)Nc1sc2c(c1C(N)=O)CCC2`, the Potency entry in assay [1], in assay [2], in assay [3] and in assay [4] was “inactive” throughout.

As to `Fc1ccccc1C1CC(c2ccco2)=Nc2ccccc2S1` (stereo not given), the Potency result in assay [1] and in assay [3] was “inactive” in each case. Besides, the activation in assay [2] is 8.88% [at 17.1 µM, percent relative to cAMP agonist control]. Moreover, the activity change, negative = inhibition in assay [4] is -3.18% [at 30.8 µM].

Regarding `O=C(CSc1ccc(-c2ccco2)nn1)c1cccc([N+](=O)[O-])c1`, the Potency result in assay [1], in assay [2], in assay [3] and in assay [4] was “inactive” each time.

`COc1ccc(CCNC(=O)CS(=O)(=O)Cc2nc(-c3ccc(C)cc3)oc2C)cc1OC`: the Potency result in assay [1] and in assay [3] was “inactive” each time. The activation in assay [2] is 2.98% [at 17.1 µM, percent relative to cAMP agonist control]. For the same compound, the activity change, negative = inhibition in assay [4] was -2.91% [at 30.8 µM].

As for `O=c1c([N+](=O)[O-])cn(Cc2ccccc2)c(=O)n1Cc1ccccc1`, the Potency entry in assay [1] and in assay [3] was “inactive” each time. Also, in assay [2], the activation was 6.36% [at 17.1 µM, percent relative to cAMP agonist control]. Moreover, in assay [4], the activity change, negative = inhibition is -12.8% [at 30.8 µM].

Take `Cc1ccc(SC/C(O)=C(\C#N)c2nc3ccccc3s2)cc1`: the Potency result in assay [1], in assay [2], in assay [3] and in assay [4] was “inactive” in each case.

As for `COc1cc(NC(=O)c2cc3nc(-c4ccccc4)cc(-c4ccccc4)n3n2)cc(OC)c1OC`, the Potency result in assay [1], in assay [2], in assay [3] and in assay [4] was “inactive” in each case.

In the case of `Cc1cc(C)cc(-n2ccnc2SCC(=O)Nc2ccc3c(c2)OCO3)c1`, the Potency entry in assay [1], in assay [2], in assay [3] and in assay [4] was “inactive” in each case.

As to `Cc1ccc(Cl)cc1N1CCN(C(=O)c2ccc(C)c(-n3c(C)nc4cccnc43)c2)CC1`, the Potency result in assay [1], in assay [2] and in assay [4] was “inactive” each time. Besides, the outcome in assay [3] was “inactive [at 12.7 µM]”.

As to `CN(c1ccccc1)c1ccc(/C=C(/CCC(=O)O)c2nc3ccccc3s2)cc1[N+](=O)[O-]`, the Potency entry in assay [1], in assay [2], in assay [3] and in assay [4] was “inactive” throughout.

For `O=S1(=O)N=C(N(Cc2cccs2)c2ccc(O)cc2)c2ccccc21`, the Potency result in assay [1], in assay [2], in assay [3] and in assay [4] was “inactive” in each case.

For `S=c1[nH]nc(-c2cc(-c3ccccc3)n[nH]2)n1/N=C/c1cccc(Cl)c1`, the Potency result in assay [1], in assay [2], in assay [3] and in assay [4] was “inactive” each time.

In the case of `O=C(Nc1cccc(Cl)c1)Nc1ccccc1NS(=O)(=O)c1cccs1`, the Potency entry in assay [1] and in assay [3] was “inactive” throughout. In assay [2], the activation is 0% [at 17.1 µM, percent relative to cAMP agonist control]. In addition, the activity change, negative = inhibition in assay [4] was -19.4% [at 30.8 µM].

With `Cc1c(C)c2ccc(OCC(=O)Nc3ccc(S(N)(=O)=O)cc3)c(C)c2oc1=O`, the Potency entry in assay [1], in assay [2], in assay [3] and in assay [4] was “inactive” in each case.

As to `O=C(O)c1ccc(N2C(=O)CC(SC(=NCc3ccc4c(c3)OCO4)Nc3ccc(F)cc3)C2=O)cc1` (stereo not given), the Potency entry in assay [1], in assay [2], in assay [3] and in assay [4] was “inactive” throughout.

Take `O=C(O)c1ccn2c(C(=O)c3ccc(Cl)cc3)c(-c3ccccc3)cc2c1`: the Potency entry in assay [1], in assay [2], in assay [3] and in assay [4] was “inactive” each time.

Take `COc1ccc(OCc2nc3ccccc3n2Cc2ccc(C(C)(C)C)cc2)cc1`: the Potency result in assay [1], in assay [2], in assay [3] and in assay [4] was “inactive” each time.

Take `CC1=NN(c2ccccc2)C(=O)C1=Cc1ccccc1`: the Potency result in assay [1] and in assay [3] was “inactive” each time. In addition, the activation in assay [2] is -2.46% [at 17.1 µM, percent relative to cAMP agonist control]. In addition, the activity change, negative = inhibition in assay [4] is 42% [at 30.8 µM].

As for `CC(C)Oc1cccc(C(=O)Nc2ccc3oc(-c4cccc(Cl)c4)nc3c2)c1`, the Potency result in assay [1], in assay [2], in assay [3] and in assay [4] was “inactive” in each case.

As to `CCOC(=O)C1=CN(Cc2cccc(F)c2)S(=O)(=O)NC1c1ccc(Br)cc1F` (stereo not given), the Potency result in assay [1], in assay [2], in assay [3] and in assay [4] was “inactive” throughout.

With `Nc1ccc2ccc(O)cc2c1`, the Potency result in assay [1] and in assay [3] was “inactive” in each case. Besides, the activation in assay [2] is 14.1% [at 17.1 µM, percent relative to cAMP agonist control]. Besides, the activity change, negative = inhibition in assay [4] is -3.65% [at 30.8 µM].

`COc1ccc(Cn2c(-c3ccc(C)cc3)nc3c(c(=O)c4ccccc4n3C)c2=O)cc1`: the Potency entry in assay [1] and in assay [3] was “inactive” throughout. In assay [2], the activation was -1.59% [at 17.1 µM, percent relative to cAMP agonist control]. Moreover, the activity change, negative = inhibition in assay [4] was -16.2% [at 30.8 µM].

For `COc1ccc(/C=C2/SC(=O)N(CCC(=O)Nc3ccc(S(=O)(=O)Nc4nccs4)cc3)C2=O)cc1`, the Potency result in assay [1], in assay [2], in assay [3] and in assay [4] was “inactive” each time.

As to `Cc1ccc(O)c(-c2n[nH]c3c2C(c2ccccc2F)N(Cc2ccco2)C3=O)c1` (stereo not given), the Potency result in assay [1], in assay [2], in assay [3] and in assay [4] was “inactive” in each case.

For `CCc1nc2c(OCc3ccc(C(F)(F)F)cc3)cccn2c1N(C)C(=O)c1ccc(C)cc1`, the Potency entry in assay [1], in assay [2], in assay [3] and in assay [4] was “inactive” in each case.

On to `OC(CSc1ccccc1)CN1CCN(c2cccc(Cl)c2)CC1` (stereo not given), for which the Potency entry in assay [1] and in assay [3] was “inactive” each time. Besides, in assay [2], the activation is 5.38% [at 17.1 µM, percent relative to cAMP agonist control]. The activity change, negative = inhibition in assay [4] is 12.2% [at 30.8 µM].

As for `COC(=O)Cn1c(CN2CCc3ccccc3C2)nc2c1c(=O)n(C)c(=O)n2C`, the Potency result in assay [1], in assay [2], in assay [3] and in assay [4] was “inactive” each time.

On to `COc1cc(O)c(C(C)=O)c2c1C=CC(C)(C)O2`, for which the Potency result in assay [1], in assay [2], in assay [3] and in assay [4] was “inactive” each time.

As to `COc1ccc(C(=O)N(Cc2ccco2)Cc2ccc(C)o2)cc1`, the Potency result in assay [1], in assay [2], in assay [3] and in assay [4] was “inactive” each time.

On to `Cc1ccccc1C(=O)Nc1cccc(C(=O)N/N=C/c2cc(Cl)cc([N+](=O)[O-])c2O)c1`, for which the Potency result in assay [1], in assay [2], in assay [3] and in assay [4] was “inactive” throughout.

Turning to `CCCC1=C/C(=C/c2ccc(-c3ccccc3OC)o2)C(=O)O1`, the Potency entry in assay [1] and in assay [3] was “inactive” in each case. For the same compound, the activation in assay [2] is 1.16% [at 17.1 µM, percent relative to cAMP agonist control]. The activity change, negative = inhibition in assay [4] was -9.78% [at 30.8 µM].

Regarding `O=C(Nc1ccccc1C(=O)O)c1cccc(NC(=O)c2ccc(Br)o2)c1`, the Potency entry in assay [1], in assay [2], in assay [3] and in assay [4] was “inactive” each time.

`CCC1=Nc2cc(C(=O)NCCCOC)ccc2Sc2ccc(Br)cc21`: the Potency entry in assay [1], in assay [2], in assay [3] and in assay [4] was “inactive” in each case.

On to `CCN(C(=O)Cn1c(C(=O)OC)cc2sccc21)c1cccc(C)c1`, for which the Potency result in assay [1], in assay [2], in assay [3] and in assay [4] was “inactive” each time.

For `CN(C)S(=O)(=O)c1ccc(N2CCCC2)c(C(=O)NCC2COc3ccccc3O2)c1` (stereo not given), the Potency entry in assay [1], in assay [2] and in assay [4] was “inactive” in each case. Moreover, in assay [3], the Potency was 30.1 µM (active).

For `CCC1=NN2C(=N)/C(=C/c3ccc(OS(=O)(=O)c4ccccc4)cc3)C(=O)N=C2S1`, the Potency result in assay [1], in assay [2], in assay [3] and in assay [4] was “inactive” in each case.

`CC(C)Nc1nc(NC(C)C)nc(OCCOC(=O)c2ccccc2)n1`: the Potency entry in assay [1], in assay [2], in assay [3] and in assay [4] was “inactive” in each case.

On to `COc1cc(C2NC(=O)c3c(sc4c3CCN(C)C4)N2)cc(Br)c1OC(=O)c1ccc(C)cc1` (stereo not given), for which the Potency entry in assay [1], in assay [2] and in assay [4] was “inactive” in each case. Moreover, the outcome in assay [3] was “inactive [at 12.7 µM]”.

In the case of `O=C(OCC1OC(n2ncc(=O)[nH]c2=O)C(OC(=O)c2ccccc2)C1OC(=O)c1ccccc1)c1ccccc1` (stereo not given), the Potency result in assay [1] and in assay [3] was “inactive” throughout. For the same compound, in assay [2], the activation is 0.888% [at 17.1 µM, percent relative to cAMP agonist control]. In addition, in assay [4], the activity change, negative = inhibition was -8.49% [at 30.8 µM].
